Data reported in PubChem BioAssay AID1159580 (chemical genetic matrix, 2015).
The whole screen tested about 5,500 compounds, of which about 2,000 (36%) were called active. Another 18% or so got no clear call; they are omitted. Some of the results follow. A number with no mark means an inactive call. No stated cut-off is given here; in the data, active means normalized growth mostly below about 0.91 (no sharp cut-off); inconclusive means no clear call, values can overlap the other calls; inactive means mostly above about 0.92.

Assay: chemical genetic growth profiling, strain panel (AID 1159580);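 further: tested at 20 µM; growth read once vehicle control cultures reached saturation at 30 °C; 1 = growth at the plate median or of vehicle wells; lower values mean less growth of the strain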
Details: growth OD

Compound: CCOC(=O)C1=C[C@]2(CC)CCCN3CCc4c(n1c1ccccc41)[C@@H]32
- normalized growth (S. cerevisiae deletion strains, locus YKL009W, strain mrt4, hits give low values): 0.964
- normalized growth (S. cerevisiae deletion strains, locus YKL068W, hits give low values): 0.988
- normalized growth (S. cerevisiae deletion strains, locus YKL085W, strain MDH1 (second series), hits give low values): 0.992
- normalized growth (S. cerevisiae deletion strains, locus YKL085W, strain MDH1, hits give low values): 0.992
- normalized growth (S. cerevisiae deletion strains, locus YKL160W, strain elf1, hits give low values): 1.03
- normalized growth (S. cerevisiae deletion strains, locus YKL190W, strain CNB1, hits give low values): 0.982
- normalized growth (S. cerevisiae deletion strains, locus YKR001C, strain vps1, hits give low values): 0.933
- normalized growth (S. cerevisiae deletion strains, locus YKR026C, strain gcn3, hits give low values): 1.01
- normalized growth (S. cerevisiae deletion strains, locus YKR091W, strain srl3, hits give low values): 1.01
- normalized growth (S. cerevisiae deletion strains, locus YLL001W, strain dnm1, hits give low values): 1.03
- normalized growth (S. cerevisiae deletion strains, locus YLL026W, hits give low values): 1.02
- normalized growth (S. cerevisiae deletion strains, locus YLL041C, strain sdh2, hits give low values): 1.02
- normalized growth (S. cerevisiae deletion strains, locus YLR027C, strain aat2, hits give low values): 1.02
- normalized growth (S. cerevisiae deletion strains, locus YLR039C, strain RIC1, hits give low values): 0.924
- normalized growth (S. cerevisiae deletion strains, locus YLR058C, strain SHM2, hits give low values): 0.963
- normalized growth (S. cerevisiae deletion strains, locus YLR102C, strain apc9, hits give low values): 0.969
- normalized growth (S. cerevisiae deletion strains, locus YLR113W, strain HOG1, hits give low values): 1.01
- normalized growth (S. cerevisiae deletion strains, locus YLR221C, strain rsa3, hits give low values): 1.02
- normalized growth (S. cerevisiae deletion strains, locus YLR258W, strain gsy2, hits give low values): 1.02
- normalized growth (S. cerevisiae deletion strains, locus YLR262C, strain YPT6 (second series), hits give low values): 0.996
- normalized growth (S. cerevisiae deletion strains, locus YLR262C, strain YPT6, hits give low values): 0.852
- normalized growth (S. cerevisiae deletion strains, locus YLR268W, strain sec22, hits give low values): 0.923
- normalized growth (S. cerevisiae deletion strains, locus YLR320W, strain mms22, hits give low values): 0.986
- normalized growth (S. cerevisiae deletion strains, locus YLR330W, strain CHS5, hits give low values): 0.992
- normalized growth (S. cerevisiae deletion strains, locus YLR342W, strain FKS1 (second series), hits give low values): 0.928
- normalized growth (S. cerevisiae deletion strains, locus YLR342W, strain FKS1, hits give low values): 1.01
- normalized growth (S. cerevisiae deletion strains, locus YLR357W, strain rsc2, hits give low values): 1.07
- normalized growth (S. cerevisiae deletion strains, locus YLR370C, strain arc18, hits give low values): 1.02
- normalized growth (S. cerevisiae deletion strains, locus YLR371W, strain rom2, hits give low values): 0.985
- normalized growth (S. cerevisiae deletion strains, locus YLR384C, strain iki3, hits give low values): 1.04
- normalized growth (S. cerevisiae deletion strains, locus YLR418C, strain cdc73, hits give low values): 0.915
- normalized growth (S. cerevisiae deletion strains, locus YML016C, strain PPZ1, hits give low values): 0.985
- normalized growth (S. cerevisiae deletion strains, locus YML032C, strain rad52, hits give low values): 0.95
- normalized growth (S. cerevisiae deletion strains, locus YML120C, strain ndi1, hits give low values): 1.01
- normalized growth (S. cerevisiae deletion strains, locus YML124C, strain tub3, hits give low values): 0.979
- normalized growth (S. cerevisiae deletion strains, locus YMR058W, strain fet3, hits give low values): 1.02
- normalized growth (S. cerevisiae deletion strains, locus YMR078C, strain ctf18, hits give low values): 0.977
- normalized growth (S. cerevisiae deletion strains, locus YMR125W, strain sto1, hits give low values): 1.02
- normalized growth (S. cerevisiae deletion strains, locus YMR129W, hits give low values): 1.02
- normalized growth (S. cerevisiae deletion strains, locus YMR205C, strain PFK2, hits give low values): 0.995
- normalized growth (S. cerevisiae deletion strains, locus YMR223W, strain ubp8, hits give low values): 0.961
- normalized growth (S. cerevisiae deletion strains, locus YMR231W, strain pep5, hits give low values): 1.02
- normalized growth (S. cerevisiae deletion strains, locus YMR263W, strain SAP30, hits give low values): 0.987
- normalized growth (S. cerevisiae deletion strains, locus YMR307W, strain GAS1, hits give low values): 1.01
- normalized growth (S. cerevisiae deletion strains, locus YNL067W, strain RPL9B, hits give low values): 0.949
- normalized growth (S. cerevisiae deletion strains, locus YNL071W, strain lat1, hits give low values): 1.01
- normalized growth (S. cerevisiae deletion strains, locus YNL128W, strain TEP1, hits give low values): 0.988
- normalized growth (S. cerevisiae deletion strains, locus YNL183C, strain NPR1, hits give low values): 0.947
- normalized growth (S. cerevisiae deletion strains, locus YNL209W, strain ssb2, hits give low values): 1.05
- normalized growth (S. cerevisiae deletion strains, locus YNL233W, strain BNI4, hits give low values): 0.931
- normalized growth (S. cerevisiae deletion strains, locus YNL248C, strain rpa49, hits give low values): 1.05
- normalized growth (S. cerevisiae deletion strains, locus YNL250W, strain rad50, hits give low values): 0.978
- normalized growth (S. cerevisiae deletion strains, locus YNL271C, strain bni1, hits give low values): 0.981
- normalized growth (S. cerevisiae deletion strains, locus YNL298W, strain CLA4, hits give low values): 0.98
- normalized growth (S. cerevisiae deletion strains, locus YNL307C, strain MCK1, hits give low values): 0.879 (active)
- normalized growth (S. cerevisiae deletion strains, locus YNL322C, strain KRE1 (second series), hits give low values): 1.02
- normalized growth (S. cerevisiae deletion strains, locus YNL322C, strain KRE1, hits give low values): 0.986
- normalized growth (S. cerevisiae deletion strains, locus YNR049C, strain mso1, hits give low values): 1.02
- normalized growth (S. cerevisiae deletion strains, locus YNR052C, strain pop2, hits give low values): 0.979
- normalized growth (S. cerevisiae deletion strains, locus YOL006C, strain TOP1, hits give low values): 0.803
- normalized growth (S. cerevisiae deletion strains, locus YOL012C, strain htz1): 0.935
- normalized growth (S. cerevisiae deletion strains, locus YOL147C, strain pex11, hits give low values): 0.984
- normalized growth (S. cerevisiae deletion strains, locus YOR001W, strain rrp6, hits give low values): 1.02
- normalized growth (S. cerevisiae deletion strains, locus YOR061W, strain CKA2, hits give low values): 0.964
- normalized growth (S. cerevisiae deletion strains, locus YOR069W, strain VPS5, hits give low values): 0.986
- normalized growth (S. cerevisiae deletion strains, locus YOR070C, strain gyp1, hits give low values): 1.01
- normalized growth (S. cerevisiae deletion strains, locus YOR080W, strain dia2, hits give low values): 1.03
- normalized growth (S. cerevisiae deletion strains, locus YOR083W, strain WHI5, hits give low values): 1.01
- normalized growth (S. cerevisiae deletion strains, locus YOR106W, strain vam3, hits give low values): 1.04
- normalized growth (S. cerevisiae deletion strains, locus YOR136W, strain idh2, hits give low values): 0.978
- normalized growth (S. cerevisiae deletion strains, locus YOR144C, strain elg1, hits give low values): 0.994
- normalized growth (S. cerevisiae deletion strains, locus YOR184W, strain ser1, hits give low values): 0.859 (active)
- normalized growth (S. cerevisiae deletion strains, locus YOR231W, strain MKK1, hits give low values): 1.02
- normalized growth (S. cerevisiae deletion strains, locus YOR265W, strain rbl2, hits give low values): 1.02
- normalized growth (S. cerevisiae deletion strains, locus YOR270C, strain vph1, hits give low values): 0.957
- normalized growth (S. cerevisiae deletion strains, locus YOR290C, strain snf2, hits give low values): 1.01
- normalized growth (S. cerevisiae deletion strains, locus YOR316C, strain cot1, hits give low values): 0.974
- normalized growth (S. cerevisiae deletion strains, locus YPL051W, strain arl3, hits give low values): 1.01
- normalized growth (S. cerevisiae deletion strains, locus YPL055C, strain LGE1, hits give low values): 0.887
- normalized growth (S. cerevisiae deletion strains, locus YPL078C, strain atp4, hits give low values): 1.01
- normalized growth (S. cerevisiae deletion strains, locus YPL106C, strain sse1, hits give low values): 1.03
- normalized growth (S. cerevisiae deletion strains, locus YPL240C, strain hsp82, hits give low values): 1.04
- normalized growth (S. cerevisiae deletion strains, locus YPL256C, strain CLN2, hits give low values): 0.999
- normalized growth (S. cerevisiae deletion strains, locus YPR119W, strain clb2, hits give low values): 0.986
- normalized growth (S. cerevisiae deletion strains, locus YPR141C, strain kar3, hits give low values): 0.986
- normalized growth (S. cerevisiae deletion strains, locus YPR163C, strain tif3, hits give low values): 0.936
- normalized growth (S. cerevisiae deletion strains, locus YPR167C, strain met16, hits give low values): 0.989
- normalized growth (S. cerevisiae deletion strains, strain wtn01, hits give low values): 0.993
- normalized growth (S. cerevisiae strains, strain wild type, hits give low values): 0.974
